# Compound activity as filed in PubChem BioAssay.
# A selection: hits, their analogues and other compounds. The true share with any hit is near 12%.
# G9a inh – qHTS Assay for Inhibitors of Histone Lysine Methyltransferase G9a | G9a H3K9 monomethylation, AlphaScreen, 2 h | Histone-lysine N-methyltransferase EHMT2 (Homo sapiens), Q96KQ7 | Potency, µM (top dose mostly 102 µM), for inactives: at the top dose activity, negative = inhibition, most hits filed as inhibitors | AID 504332, 2011 | actives 8.8% (n = 350,000); also: potency is read from the fitted curve at half-maximal effect; % is scaled to controls: 0 for no effect and ±100 for the full control effect; nearly all actives have a fitted effect of over 75% in size
#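 G9a (20 nM) preincubated 15 min RT with compounds, then 500 nM biotinylated H3K9 peptide and 20 uM SAM added; 2 h RT reaction. Monomethyl-H3K9 product detected by AlphaScreen with anti-H3K9me1 antibody, streptavidin donor and anti-rabbit IgG acceptor beads.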
# PI5P4K alpha inh – qHTS for Inhibitors of phosphatidylinositol 5-phosphate 4-kinase (PI5P4K). max response, %. AID 652105, 2013. actives 1.2% (n = 330,000). PI5P4Kalpha enzyme, ADP-Glo luminescence, 60 min; stronger effect = lower value. Phosphatidylinositol 5-phosphate 4-kinase type-2 alpha (Homo sapiens), P48426; active = max response of -50% or lower; inconclusive = between -30% and -50%; inactive = -30% or higher; also: value at the top dose of about 77 µM; % is scaled to controls: 0 for no effect and ±100 for the full control effect
# Target sequence (P48426 whole entry, looked up): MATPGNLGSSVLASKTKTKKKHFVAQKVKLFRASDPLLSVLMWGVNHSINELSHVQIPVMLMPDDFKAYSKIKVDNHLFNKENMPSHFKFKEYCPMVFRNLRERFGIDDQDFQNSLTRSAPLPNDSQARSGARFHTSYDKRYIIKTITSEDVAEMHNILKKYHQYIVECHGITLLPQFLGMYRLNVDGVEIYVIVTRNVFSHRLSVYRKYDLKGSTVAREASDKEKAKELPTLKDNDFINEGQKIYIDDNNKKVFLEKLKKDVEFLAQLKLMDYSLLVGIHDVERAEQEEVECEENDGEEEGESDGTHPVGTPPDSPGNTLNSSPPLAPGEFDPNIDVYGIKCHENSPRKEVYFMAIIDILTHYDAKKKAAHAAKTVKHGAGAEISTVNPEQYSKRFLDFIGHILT
#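 Luminescence from ADP-Glo served as readout of PI5P4Kalpha activity in a qHTS format. Reaction: enzyme, substrate, compound, ATP at 5 microM final, 60 min at RT.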
# BAZ2B inh – qHTS Assay for Inhibitors of BAZ2B | Bromodomain adjacent to zinc finger domain protein 2B (Homo sapiens), Q9UIF8 | AlphaScreen BAZ2B-H3K14Ac peptide displacement | Potency, µM (highest dose often 114 µM), inactives show at the highest dose activity change, negative = inhibition, most hits filed as inhibitors | actives 4.4% (n = 360,000) | AID 504333, 2011; also: potency is read from the fitted curve at half-maximal effect; % is scaled to controls: 0 for no effect and ±100 for the full control effect; nearly all actives have a fitted effect of over 60% in size
#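 Protein-peptide AlphaScreen: BAZ2B 50 nM, b-H3K14Ac 50 nM, 1x PBS pH 7.4 + 0.01% Tween-20. Preincubation 30 min RT; cpd 30 min RT (top 110 uM); beads 20 min RT, light-protected.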
# PLK1 PBD inh – qHTS for Inhibitors of PLK1-PDB (polo-like kinase 1 - polo-box domain): Primary Screen; Potency, µM, for inactives: max response, negative = inhibition, usual class: inhibitors; actives 2.8% (n = 360,000); Plk1 PBD binding of FITC phosphopeptide, fluorescence polarization; also: potency is read from the fitted curve at half-maximal effect; series mostly up to about 57 µM; % is scaled to controls: 0 for no effect and ±100 for the full control effect; nearly all actives have a fitted effect of over 65% in size
# HP1b binding inh – HTS for Inhibitors of HP1-beta Chromodomain Interactions with Methylated Histone Tails; Chromobox protein homolog 1 (Homo sapiens), P83916; AlphaScreen HP1-beta / biotin-H3K9me3 peptide binding; Potency, µM (titrated, usually from 114 µM), for the others: at the top dose activity change, negative = inhibition, most hits filed as inhibitors; actives 0.56% (n = 390,000); AID 540317, 2011; also: potency is read from the fitted curve at half-maximal effect; nearly all actives have a fitted effect of over 70% in size
# Target sequence (P83916 whole entry, looked up): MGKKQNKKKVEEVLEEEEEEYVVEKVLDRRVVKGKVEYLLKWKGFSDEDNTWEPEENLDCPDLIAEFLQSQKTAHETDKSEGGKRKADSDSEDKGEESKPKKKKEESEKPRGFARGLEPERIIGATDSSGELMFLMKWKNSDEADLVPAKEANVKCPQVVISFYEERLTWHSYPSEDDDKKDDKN
#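 AlphaScreen: HP1-beta (50 nM) preformed 30 min with biotin-H3(1-18)K9me3 peptide (50 nM) in PBS pH 7.4, 0.01% Tween-20. Compound added for 30 min at RT, then streptavidin donor/nickel chelate acceptor beads (10 ug/mL) for 30 min.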
# JMJD2A Tudor – qHTS Assay for Inhibitors of JMJD2A-Tudor Domain; AlphaScreen JMJD2A-Tudor / H3K4me3 peptide binding; Potency, µM (series often up to 114 µM), inactives show top-dose activity change, negative = inhibition, actives largely listed as inhibitors; actives 4.4% (n = 390,000); also: potency is read from the fitted curve at half-maximal effect; % is scaled to controls: 0 for no effect and ±100 for the full control effect; nearly all actives have a fitted effect of over 50% in size
# * marks the source's active call; other numbers are inactive results; u = inconclusive; x = not tested or not shown; ! = repeats disagree; [ ] = dose if it differs, or a comment. Unless noted, calls follow the shape of the dose curve; as a rule, active = well fitted curve in the direction sought with a large enough effect; inconclusive = small, poorly fitted or top-dose-only effect, or another doubt; inactive = no such curve, though single readings can be large; an effect the other way counts as inactive or inconclusive.
SMILES,G9a inh,PI5P4K alpha inh,BAZ2B inh,PLK1 PBD inh,HP1b binding inh,JMJD2A Tudor
COc1ccccc1-c1noc(-c2ccc(NCc3cccnc3)c([N+](=O)[O-])c2)n1,-10%[59 µM],x,3%,x,50%,7%
O=C(NCc1ccco1)C1CC(c2ccccc2O)=NO1 (stereo not drawn),x,-10,79µM*,-20%,2%,u
Cc1ccc(NC2=C/C(=N\S(=O)(=O)c3cccs3)c3ccccc3C2=O)c(C)c1,7.9µM*,-23,3.5µM*,-21%,5.6µM*,4.5µM*
O=c1cccccc1NN=C1CCCCC1,x,-28,u,-14%,20%,u
Cc1cccc(NC(=O)CSc2nc(-c3cccs3)cc(C(F)(F)F)c2C#N)c1C,30%[59 µM],x,14%,x,53%,2%
Nc1cccc(-c2nc3ccc(C(=O)c4ccccc4)cc3[nH]2)c1,x,-3,50µM*,-8%,-11%,u
CCOC(=O)N1CCN(CC(O)COCc2ccccc2)CC1 (stereo not drawn),2%,-2,4%,2%,34%,-2%
COc1ccc(OC)c(C2C3=C(N=C4SCC(=O)N42)c2ccccc2CC3)c1 (stereo not drawn),u,-13,50µM*,u,11%,u
CCCOc1ccc(/C(O)=C2/C(=O)C(=O)N(CCCN3CCOCC3)C2c2ccncc2)cc1 (stereo not drawn),14µM*,x,u,x,x,x
C=CCc1cc(OC)ccc1OCCOCCN1CCc2ccccc2C1,11µM*,16,56µM*,-9%,u,0.89µM*
Nc1ccccc1SCC(=O)Nc1nccs1,u,0,-2%,-15%,34%,4%[57.1 µM]
CCC(=O)N[C@H]1CC[C@@H](CCn2cc(C3CC3)nn2)O[C@@H]1CO,x,6,x,-1%,x,x
O=C(O)Cc1ccc(C(=O)c2ccc(F)cc2)s1,u,-7,6%,-1%,45%,0%
CCCOc1ccc(C(=O)CCC(=O)Nc2ccc(N3CCN(C)CC3)cc2)cc1,u,1,50µM*,4%,-21%,56µM*
COc1ccccc1N(CC(=O)NCCN1CCOCC1)S(=O)(=O)c1ccccc1,u,2,2%,-15%,-7%,-14%
CCOC(=O)c1nc(Nc2cccc(C)c2)c2ccccc2n1,10%,-3,7%,21µM*,5%,50µM*!
CCN(CC)S(=O)(=O)c1cccc(-c2csc(C)n2)c1,-17%[59 µM],0,0%,-8%,43%,7%
O=C(CSc1nc(C(F)(F)F)cc(=O)[nH]1)Nc1ccc2c(c1)OCCO2,1%,-25,5%,4%,19%,2%
COc1cc2c(cc1OC)CN(C(=O)CCc1c[nH]c3ccccc13)[C@H](C(=O)O)C2,71µM*,4,-18%,-5%,34%,-3%
Cc1c(Cl)c([N+](=O)[O-])nn1CC(=O)NC1CCCCC1,6%[59 µM],-5,3%,-9%,10%,-14%
COc1cc(CN2CCN(Cc3ccco3)CC2)cc(OC)c1,8.9µM*,2,25µM*,-17%,u,0.79µM*
O=c1oc2cc(O)ccc2cc1-c1nc(-c2ccc(Cl)c(Cl)c2)cs1,2%[59 µM],x,-2%,x,24%,-29%
CCOC(=O)c1c(NC(=O)CSc2nnc(C)s2)sc2c1CCN(C)C2,4.5µM*,u,-36%,0%,23%,u
COc1cccc2c1C(=O)c1c(O)c3c(c(O)c1C2=O)C[C@@](O)(C(=O)CO)C[C@@H]3O[C@H]1C[C@H](N)[C@H](OC2CCCCO2)[C@H](C)O1 (stereo partly drawn),-45%[12.7 µM],x,x,x,x,x
Cn1cccc1/C=C1\SC(=Nc2cccc(O)c2)NC1=O,x,-55*,25µM*,-4%,u,u
SMILES,G9a inh,PI5P4K alpha inh,BAZ2B inh,PLK1 PBD inh,HP1b binding inh,JMJD2A Tudor
COCCNC(=O)C1(C)CCCN(Cc2sc(C)nc2C)C1 (stereo not drawn),x,4,x,-14%,x,x
COCCCN1C(=O)C(O)=C(C(C)=O)C1c1ccccn1 (stereo not drawn),u,-2,-34%,-1%,-3%,79µM*
COc1ccc(C(C[N+](=O)[O-])c2c(-c3ccccc3)cc3ccccn23)cc1 (stereo not drawn),u,0,-35%,-16%,u,u
NC[C@H](Cc1ccccc1)NCCCCC1CCCCC1,-9%[0.501 µM],-5,-9%,-2%,34%,-22%
CN(Cc1ccccc1)C(=O)c1ccco1,-23%,4,-17%,-4%,39%,-12%
COc1cccc2c1C(=O)c1c(O)c3c(c(O)c1C2=O)CC(O)(C(C)=O)CC3OC1CC(O)C(O)C(C)O1 (stereo not drawn),x,-12,x,9.5µM*,u,u
O=C(NN1C(=O)/C(=C/C=C/c2ccccc2)SC1=S)c1ccncc1,45µM*,-24,-33%,u,-16%,-35%
COc1ccc(OCc2cc(C(=O)NCC3CCCCO3)no2)c(Cl)c1 (stereo not drawn),49%,-1,5%,30µM*,25%,u
CC1(C(=O)NS(C)(=O)=O)CCN1C(=O)C/C=C/c1ccccc1 (stereo not drawn),x,-2,x,-4%,x,x
Cc1ccc(S(=O)(=O)NCC(=O)N(CC2CCCO2)C(C(=O)NCC2CCCO2)C(C)C)cc1 (stereo not drawn),13%,-1,2%,4%,18%,8%
CCNC(=O)CCSc1nc(C)cc(C)n1,3.5µM*,-30,0%,-6%,10%,u
CCN1/C(=C/c2ccc3cc(C)ccc3[n+]2C)Sc2ccc3sccc3c21,16µM*,-24,45µM*,-13%,-16%,14µM*
Cc1cccc(-c2nc3c4ccccc4nc(NCc4ccccc4Cl)n3n2)c1,55%[59 µM],x,u,x,76%,3%
CCc1cc(=O)[nH]c(-n2[nH]c(-c3ccccc3)cc2=O)n1,-4%,-3,-1%,-8%,30%,-10%
COc1ccc(OC)c(NS(=O)(=O)c2ccc3[nH]c(=O)[nH]c3c2)c1,x,0,x,-4%,x,x
NNc1ccc([N+](=O)[O-])c2[nH][nH]c(=O)c12,x,-83*,x,24µM*,x,x
COc1cccc(CNS(=O)(=O)c2ccc3c(c2)C(C(C)C)C(=O)N3)c1 (stereo not drawn),-17%[59 µM],x,-3%[57.1 µM],x,25%,-18%
O=S(=O)(Nc1cccc(F)c1)c1ccc2[nH]c3c(c2c1)CCCCC3,u,x,-27%[57.1 µM],x,u,u
CCOC(=O)c1cc(S(=O)(=O)Nc2ccc(OC)c(Cl)c2)[nH]n1,8.9µM*,x,56µM*,x,12%[57 µM],-34%
CC(=O)N1CCN(S(=O)(=O)c2ccc3c(c2)CC(=O)N3)CC1,-26%[12.7 µM],2,5%,-3%,47%,-26%[229 µM]
COc1ccc(OCC(O)CN2CCCCCC2)cc1 (stereo not drawn),8.9µM*,x,50µM*,-3%,u,4µM*
